Results as given in PubChem BioAssay AID652105 (National Center for Advancing Translational Sciences (NCATS), 2013).
Screen size: about 330,000 compounds; about 4,100 (1.2%) were called active. Another 2% or so got no clear call; they are omitted. The list comes from a sample in which actives are over-represented; it also holds similar structures and randomly drawn compounds. A number with no mark means an inactive call. The calls were made as follows: active = max response of -50% or lower; inconclusive = between -30% and -50%; inactive = -30% or higher.

target: Phosphatidylinositol 5-phosphate 4-kinase type-2 alpha (Homo sapiens) (UniProt P48426); experiment: qHTS for Inhibitors of phosphatidylinositol 5-phosphate 4-kinase (PI5P4K); conditions: PI5P4Kalpha enzyme, ADP-Glo luminescence, 60 min; active compounds read low; also: value at the top dose of about 77 µM
Sequence (P48426 whole entry, looked up): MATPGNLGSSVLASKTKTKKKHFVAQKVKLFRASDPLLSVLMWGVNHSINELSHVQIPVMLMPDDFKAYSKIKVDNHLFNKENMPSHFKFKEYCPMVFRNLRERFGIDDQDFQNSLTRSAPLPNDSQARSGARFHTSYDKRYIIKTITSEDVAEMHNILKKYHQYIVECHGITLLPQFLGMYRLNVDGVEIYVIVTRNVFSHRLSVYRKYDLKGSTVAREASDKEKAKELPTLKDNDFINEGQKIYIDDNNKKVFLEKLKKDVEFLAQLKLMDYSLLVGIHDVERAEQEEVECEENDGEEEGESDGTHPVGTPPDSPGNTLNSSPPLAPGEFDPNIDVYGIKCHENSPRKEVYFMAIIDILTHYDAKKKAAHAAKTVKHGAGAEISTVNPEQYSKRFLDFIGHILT
Method in brief: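 Enzyme plus substrate dispensed, test compounds pinned in, then ATP (5 microM final) added. After 60 min at RT, ADP-Glo reagent 1 for 45 min and reagent 2 for 30 min preceded luminescence imaging.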
% is scaled to controls: 0 for no effect and ±100 for the full control effect.

Structure (SMILES)	max response
COc1ccccc1Cc1c(-c2ccc(Cl)cc2)nc2ccc(Cl)cn12	-3.05%
COc1cccc(C(=O)Nc2nc3ccc(S(C)(=O)=O)cc3s2)c1	-58.6% (active)
CCOCCC(=O)Nc1ccc2c(c1)c(=O)n(C)n2-c1ccc2ccccc2c1	0.749%
CCOC(=O)c1cc2c(=O)[nH]c(C(Cl)(Cl)Cl)nc2o1	-59.5% (active)
CCCCN(C=O)c1c(CC)nc2c(OCc3ccccc3C(=O)OC)cccn12	-7.91%
C=C1C(=O)[C@]23C[C@H]1CCC2[C@@]1(C)C(C[C@@H]3O)[C@](C)(C(=O)O)CC[C@@H]1O (stereo not given in full)	3.48%
COc1ccc2[nH]cc(CCN3C(=O)c4ccc(C(=O)O)cc4C3=O)c2c1	-70.3% (active)
COc1cccc(CNC(=O)COC(=O)CN2C(=O)NC3(CCCCC3C)C2=O)c1 (stereo not given)	-4.41%
COc1ccc(-c2ccc(CN3C(CC(C)C)C(=O)N(Cc4cn(CC5CCCCC5)nn4)CCS3(=O)=O)cc2)cn1 (stereo not given)	-0.614%
CC(=O)Nc1cc(-c2ccc(N3CCN(C)CC3)cc2)cn2c(-c3cccc(C(=O)N(C)C)c3)cnc12	4.25%
COCCNC(=O)C1C(=O)Nc2ccccc2C(=O)N1c1ccc2c(c1)OCCO2 (stereo not given)	7.16%
CCCc1nc2c3ccccc3ccn2c1Cc1ccccc1C(F)(F)F	-0.571%
CCc1c(N=O)c(-c2ccccc2)n(O)[n+]1[O-]	-5.54%
COc1ccccc1-c1cc(NC(C)=O)c2ncc(-c3ccc(F)cc3)n2c1	-5.85%
O=C(Nc1ccc2ccccc2c1[N+](=O)[O-])c1ccccc1	-2.74%
CCNC(=S)NNC(=O)Cc1ccccc1	5.73%
O=Cc1cn(CCOc2ccc(F)cc2)c2ccccc12	7.27%
COc1cccc(CNC(=O)[C@@H]2CCCN2C(=O)[C@@H]2CCCN2C(=O)c2ccccc2)c1	-1.24%
Cc1ccc(C(NC(=O)C2CCN(CCOc3ccc(Cl)cc3Cl)CC2)c2ccccn2)cc1 (stereo not given)	5.45%
CCc1nc2ccc(C(=O)NC3CCN(Cc4ccccc4)CC3)cn2c1N(CC)CCOC	-1.84%
Cc1cccc(C)c1NC(=O)C(c1cccc2ccccc12)n1c(=O)c(-c2ccco2)nc2ccccc21 (stereo not given)	-75.2% (active)
O=C(COc1ccccc1)Nc1ccc(C(=O)N2CCCC2)cc1	6.33%
CS(=O)(=O)c1ccc2c(c1)SC1=NC(=O)/C(=C/c3ccco3)C(=N)N12	-79.5% (active)
Cc1ccccc1-c1csc(C(O)c2cccc(Cl)c2)n1 (stereo not given)	23.5%
COC(=O)c1sc(NC(=O)COC(=O)C2CCC2)c(C(=O)OC)c1C	16.3%
CC(C)C[C@@H]1COc2cc(N3CCC[C@@H]3CO)ccc2S(=O)(=O)N1	2.99%
Nc1ccccc1SCc1cc([N+](=O)[O-])cc2c1OCOC2	0.872%

Structure (SMILES)	max response
COC(=O)[C@@]12C[C@@H](CC(=O)NCCCCc3ccccc3)C(=O)N(Cc3ccccc3)C1=CCC(C)(C)C2	14.2%
CCc1nc2c(OCCc3cccc(OC)c3)cccn2c1N(C)C(=O)c1ccc(C)cc1	2.18%
CC1(C(=O)NS(=O)(=O)c2cccc(F)c2)CCN1C(=O)Cc1ccc(Cl)cc1Cl (stereo not given)	-3.09%
COc1cccc(CNC(=O)CN2C(=O)NC(Cc3ccccc3)(c3ccccc3)C2=O)c1 (stereo not given)	-83.2% (active)
CCc1nc2ccc(C(=O)Nc3ccc(OC)c(OC)c3)cn2c1N(C)C(=O)c1cccc(OC)c1	3.96%
Oc1[nH]c2ccc(Br)cc2c1N=Nc1nn[nH]n1	-58.4% (active)
CCOC(=O)COc1nc(C)cc(C(F)(F)F)c1C#N	3.55%
CCCS(=O)(=O)NC(=O)C1(C)CCCN(C(=O)c2cccs2)C1 (stereo not given)	5.25%
CCC(=O)NC(=Nc1nc2ccccc2s1)NC(=O)CC	10.4%
CCCC(=O)N1CCC1(C)C(=O)NCc1ccc(SC)cc1 (stereo not given)	0.695%
Cc1ccc(C(=O)O)cc1-c1ccc(/C=C2\SC(=O)N(CC(=O)Nc3ccc4c(c3)OCO4)C2=O)o1	-59.9% (active)
Cc1ccc(-c2c[n+](=O)c3c(n2[O-])CCC3)cc1	3.26%
O=C(/C=C/c1ccc(F)cc1)NCCNC(=O)/C=C/c1ccc(F)cc1	3.31%
COc1ccc(-c2cc3c(c4c2ccn4C)C2CCC3C2)cn1 (stereo not given)	19.1%
COc1ccc(CNc2nc3c(c(=O)[nH]c(=O)n3C)n2Cc2ccccc2)cc1	6.3%
Cc1cn([C@H]2C[C@H](O)[C@@H](/C=C/C(=O)NCCCc3ccccc3)O2)c(=O)[nH]c1=O	-0.963%
Cc1cc(Cl)ccc1-c1nc(NCCN(C)C)nc2ccsc12	2.25%
COc1ccc(NC(=O)C(c2ccncc2)n2c(=O)c(-c3cc4ccccc4[nH]3)nc3ccccc32)cc1 (stereo not given)	0.0077%
O=C(/C=C/c1c(Cl)cccc1Cl)NCc1ccccc1	3.82%
CCC(C(=O)NCc1ccccc1)n1c(Cc2cc(F)cc(F)c2)nc2ccccc21 (stereo not given)	0.77%
COC(=O)c1ccc(CN2C(=O)C(Cc3ccccc3)ON=C2c2ncccc2C)o1 (stereo not given)	-4%
COc1ccc(NC(=O)C2Cc3c(-c4cccc(NC(C)=O)c4)ccnc3O2)cc1OC (stereo not given)	-8.09%
COc1cc(/C=N/NC(=O)c2cc(C)n(-c3ccc(F)cc3)c2C)cc(OC)c1O	-10.7%
COc1cccc(-c2cc3nc(NCc4ccccc4OC)n(C)c(=O)c3s2)c1	21.3%
S=c1[nH]nc2c3c4c(sc3ncn12)CCCC4	-58.2% (active)
O=C(/C=C(O)/C=C/c1ccc(O)cc1)/C=C/c1ccc(O)cc1	-59.8% (active)
CN1CCN(c2ccc(NC(=O)c3cc(Cl)c4c(c3)OCCO4)cc2)CC1	3.06%

Structure (SMILES)	max response
CCOC(=O)[C@]12CCCC=C1N(CCC1=CCCCC1)C(=O)[C@H](CC(=O)N1CCN(C(=O)c3ccco3)CC1)C2	-6.59%
O=C(Nc1ccc(OCCO)cc1)c1csc([C@H]2C[C@H](O)[C@@H](CO)O2)n1	-3.56%
COc1ccc(CNC(=O)C2CCN(C(=O)c3ccccc3)CC2)cc1	6.89%
CC(=O)N(CC1CCCO1)C1(C(=O)NC2CCCC2)CCCCC1 (stereo not given)	8.44%
CCOc1ccc(CCNC(=O)COC(=O)c2ccc(C)c(S(=O)(=O)N3CCOCC3)c2)cc1OCC	-2.07%
CN1C(=O)/C(=C/c2ccco2)SC1=Nc1cccc(C(=O)O)c1	-16.9%
O=C(c1ccc(C(F)(F)F)cc1)N1CCC(=O)N([C@H](COCc2ccccc2)Cc2ccccc2)CC1	5.29%
CCOC(=O)N1C(=O)C[C@](Sc2ccc(C)cc2)(C(=O)OC)[C@H]1c1ccccc1	5.07%
CCc1nc2c(OCCOc3ccc(F)cc3)cccn2c1N(C)C(=O)c1ccccc1F	-7.43%
C=CCN1C=C2C(=O)C(C)(OC(=O)CCc3ccccc3)C(=O)C=C2C=C1c1ccc(C#N)cc1 (stereo not given)	-25.6%
COc1cc2cc(C(=O)N/N=C/c3cccc(OC)c3OC)[nH]c2cc1OC	0.853%
C[C@@H]1CN([C@H](C)CO)S(=O)(=O)c2ccc(C#C[C@@H](C)O)cc2O[C@@H]1CN(C)Cc1ccc(-c2ccccc2)cc1	2.03%
Cc1ccc(N=C2NC(=O)/C(=C/C=C/c3ccco3)S2)cc1C	-76.1% (active)
C#CCOCCOCCOCCNc1nc(N2CCN(C(=O)[C@H](C(C)C)n3cc(CCO)nn3)CC2)nc(N2CCN(C(=O)[C@H]([C@@H](C)CC)n3cc(CCCN=C(N)N)nn3)CC2)n1	-3.39%
CNc1cnc(-c2cc(OC)c(OC)c(OC)c2)cn1	1.71%
CC1(Oc2ccccc2-c2ccno2)CCN(Cc2ccc(-c3ccccc3)o2)C1 (stereo not given)	-1.74%
CC(=O)Nc1cccc(Nc2ccc(C#N)cc2)c1	1.81%
Cc1ccc(N=Cc2c(O)cc(C)oc2=O)c(C)c1	-7.86%
N#Cc1c(-c2cccs2)nc(SCC(=O)c2ccc(Br)cc2)[nH]c1=O	-61.8% (active)
N#Cc1c(-c2ccc(Cl)cc2)c2c([nH]c1=S)CCCC2	-61.4% (active)
Cc1cccc(C)c1NC(=O)C(c1ccc(C(F)(F)F)cc1)n1c(=O)c(-c2ccco2)nc2ccccc21 (stereo not given)	-54% (active)
Cc1cc(=O)n2[nH]c(-c3sccc3-n3c(C)ccc3C)cc2n1	-57.4% (active)
CCOC(=O)[C@H]1Nc2ccc(Cl)cc2[C@@H]2[C@H]1C1CC(c3ccccc31)N2C(=O)OCc1ccccc1 (stereo not given in full)	19.9%
O=C1NN(c2ccccc2)C(=O)/C1=C/c1ccc(-c2cccc(C(=O)O)c2)o1	-59.1% (active)
CC(=O)c1cccc(-c2cnc3c(NC=O)cc(-c4ccc(N(C)C)cc4)cn23)c1	-17.5%
O=C(Nc1cc(Br)ccc1F)c1nc[nH]c1C(=O)NCc1ccccc1	32.1%
